Experimental findings from PubChem BioAssay AID651711 (Broad Institute, 2012) are described below.

Where “and” joins values, the source holds several entries; their conditions need not be identical. Equal entries are not always repeated. Hit rate of the full screen: of about 350,000 compounds, about 180 (0.051%) were called active.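 How the source made its calls: active means mean replicate inhibition above about 25%, with every replicate also reaching it (limit read from the data, passing the limit was not always enough); inconclusive means only one of those two criteria met; inactive means neither criterion met.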 Shown is part of a subset that was picked to be rich in actives.

This test deals with Protein disulfide-isomerase A6 (Homo sapiens) (UniProt Q15084). As to the kind of experiment: ERp5 (PDIA6) reductase activity blockers – biochemical, turbidity, absorbance 650 nm, single point, primary screen (AID 651711). Particulars: ERp5 insulin aggregation, 90 min, at 9.99 µM, hits give high values.
Chain of Protein disulfide-isomerase A6 (Homo sapiens) (Q15084 whole entry, looked up): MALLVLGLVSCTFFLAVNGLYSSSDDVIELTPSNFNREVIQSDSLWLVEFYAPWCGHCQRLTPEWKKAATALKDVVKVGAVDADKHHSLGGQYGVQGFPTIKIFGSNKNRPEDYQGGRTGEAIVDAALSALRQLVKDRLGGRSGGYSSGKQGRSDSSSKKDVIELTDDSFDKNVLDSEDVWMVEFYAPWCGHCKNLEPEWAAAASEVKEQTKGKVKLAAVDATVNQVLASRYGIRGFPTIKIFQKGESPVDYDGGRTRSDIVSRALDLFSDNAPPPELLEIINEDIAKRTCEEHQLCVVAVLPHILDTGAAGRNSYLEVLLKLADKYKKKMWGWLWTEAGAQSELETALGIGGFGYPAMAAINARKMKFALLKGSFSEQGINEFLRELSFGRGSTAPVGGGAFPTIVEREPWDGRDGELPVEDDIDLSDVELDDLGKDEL
Regarding `COc1ccc2c3c(n(C)c2c1)[C@H](CO)N(Cc1ccc(F)cc1)CC31CCN(C)CC1`, the inhibition – broadly, the relative decrease from the control value, in per cent – was -1.69% (inactive). On to `CC(C)NC(=O)N1[C@H](CNC(=O)CN(C)C)[C@@H](c2ccccc2)[C@@H]1CO`, for which the inhibition is 6.83% (inactive). Take `CNC[C@H]1Oc2ccc(NS(=O)(=O)c3cn(C)cn3)cc2C(=O)N([C@@H](C)CO)C[C@@H]1C`: the inhibition was -3.85% (inactive). Regarding `COc1cccc(C(=O)OCC(=O)c2[nH]c(C)c(C(C)=O)c2C)c1`, the inhibition is 27.2% (active). Next, `COCC#Cc1cnc2c(c1)C(=O)N([C@H](C)CO)C[C@H](C)[C@H](CN(C)C(=O)CCN1CCCCC1)O2`: -2% (inactive); `Cc1ccc(S(=O)(=O)N(C)C[C@@H]2Oc3ccc(NC(=O)c4ccncc4)cc3CC(=O)N([C@H](C)CO)C[C@H]2C)cc1`: -4.73% (inactive). Under `CCCN1C[C@H](C)[C@@H](OC)CN(C)C(=O)c2ccc(NC(=O)C3CCOCC3)cc2OC[C@@H]1C` stands 0.943% (inactive); under `CC(C)NC(=O)N[C@H]1CC[C@H](CC(=O)N2CCCCC2)O[C@@H]1CO`, 3.34% (inactive); under `COCC(=O)N[C@@H]1C=C[C@@H](CC(=O)N2CCCCC2)O[C@@H]1CO`, -2.02% (inactive). Next, `C[C@H](CO)N1C[C@H](C)[C@H](CN(C)Cc2ccc(Oc3ccccc3)cc2)Oc2c(NC(=O)CCCCCC(=O)Nc3ccccc3N)cccc2C1=O`: 1.76% (inactive); `C/C=C/c1ccc([C@H]2[C@@H](CO)N(C(=O)NCCC)[C@H]2CN(C)C(C)=O)cc1`: 5.18% (inactive); `COc1ccc(C#Cc2cccc(-c3nc(C(=O)O)cc4c3[C@@H](CCO)N(S(=O)C(C)(C)C)C4)c2)cc1OC` (some centres undefined): -1.96% (inactive). Take `Cc1cccc(-c2ccccc2[C@@H]2[C@H](C#N)N(c3ncc(-c4ccccc4)s3)[C@H]2CO)c1`: the inhibition is 5.5% (inactive). Next, `C[C@@H]1CN([C@@H](C)CO)C(=O)c2cc(NS(=O)(=O)c3ccccc3)ccc2O[C@@H]1CN(C)Cc1ccc(C(=O)O)cc1`: -2.81% (inactive); `COc1ccc2c3c(n(C)c2c1)[C@@H](CO)N(C(=O)c1ccc(F)cc1)CC31CN(C(=O)c2ccc(F)cc2)C1`: 1.03% (inactive); `CCC(=O)Nc1ccc2c(c1)OC[C@@H](C)N(Cc1cncnc1)C[C@H](C)[C@@H](OC)CN(C)C2=O`: 1.32% (inactive).

Take `COc1cccc(-c2cnc3c(c2)C(=O)N([C@@H](C)CO)C[C@H](C)[C@H](CN(C)C(C)=O)O3)c1`: the inhibition is 1.61% (inactive). Regarding `COc1ccc(S(=O)(=O)Nc2ccc3c(c2)CC(=O)N([C@H](C)CO)C[C@H](C)[C@H](CN(C)C(=O)Nc2ccccc2)O3)cc1`, the inhibition was 64.1% (active). `O=C(CC1CC1)N1[C@@H](CO)[C@@H](c2ccccc2)C12CN(S(=O)(=O)c1ccccc1)C2`: the inhibition is 7.09% (inactive). Turning to `O=C(NC1CCC1)[C@H]1[C@H](CO)[C@H]2Cn3c(ccc(-c4ccccc4)c3=O)[C@@H]1N2Cc1cocn1`, the inhibition is -0.224% (inactive). Regarding `CCCN1C[C@@H](C)[C@@H](OC)CN(C)C(=O)c2ccc(NC(=O)CC(F)(F)F)cc2OC[C@H]1C`, the inhibition was 9.49% (inactive). Under `CO[C@H]1CN(C)C(=O)c2cc(NC(=O)C3CCC3)ccc2OC[C@H](C)N(CC2CCCCC2)C[C@@H]1C` stands -3.58% (inactive). For the compound `COCC(=O)N1C[C@@H]2[C@H](c3ccccc31)[C@@H](CO)N2C(=O)C1CC1`, the inhibition is -1.61% (inactive). Turning to `COc1ccc2c3c([nH]c2c1)[C@@H](CO)N(Cc1ccccc1F)CC31CN(C(=O)C2CC2)C1`, the inhibition was 5.63% (inactive). Consider `CCCNC(=O)N1[C@@H]2CNC[C@H]1C2c1ccc(-c2cccc(C)c2)cc1` (some centres undefined), for which the inhibition was 2.37% (inactive) and -1.56% (inactive). Under `C[C@@H]1CN([C@H](C)CO)C(=O)Cc2cc(NC(=O)Nc3cccc4ccccc34)ccc2O[C@@H]1CN(C)Cc1ccc(C(=O)O)cc1` stands 2.16% (inactive); under `O=C(C[C@H]1C=C[C@@H](NC(=O)c2ccc(F)cc2)[C@@H](CO)O1)NCCc1ccncc1`, -1.66% (inactive); under `CO[C@@H]1CN(C)C(=O)c2cc(NC(=O)c3ccccc3F)ccc2OC[C@H](C)N(C(C)=O)C[C@@H]1C`, 3.35% (inactive). Under `O=C(NCC[C@@H]1CC[C@@H](NS(=O)(=O)c2cccc(F)c2)[C@H](CO)O1)C1CC1` stands -3.52% (inactive); under `C[C@@H]1CN([C@@H](C)CO)C(=O)Cc2cc(NC(=O)Nc3cccc4ccccc34)ccc2O[C@H]1CN(C)S(=O)(=O)c1ccc(Cl)cc1`, -3.03% (inactive).

For `N#C[C@@H]1[C@H](c2ccccc2-c2ccc(F)cc2)[C@@H](CO)N1c1ncc(-c2ccccc2)s1`, the inhibition was 3.09% (inactive). With `CCC(=O)N1CC(=O)N2[C@H](CO)[C@@H](c3ccc(-c4ccc(C(=O)N(C)C)cc4)cc3)[C@@H]2C1`, the inhibition was -1.19% (inactive). Next, `COCC(=O)N[C@@H]1C[C@@H]2O[C@@H](CO)CC[C@@H]2O[C@@H]1CCc1ccc(-c2ccccc2)cc1`: -0.551% (inactive); `O=C1CN(Cc2ccc(F)cc2)C[C@H]2[C@@H](c3ccc(Br)cc3)[C@H](CO)N12`: 4.49% (inactive); `CC(C)C#Cc1cnc2c(c1)C(=O)N([C@H](C)CO)C[C@@H](C)[C@H](CN(C)Cc1ccccc1)O2`: -2.64% (inactive). Regarding `COc1ccc2c3c([nH]c2c1)[C@@H](CO)N(Cc1cc(F)ccc1F)CC31CN(C(=O)C2CCC2)C1`, the inhibition is 0.016% (inactive). Under `C[C@@H]1CCCCO[C@H](CN(C)Cc2ccc(Cl)c(Cl)c2)[C@@H](C)CN([C@H](C)CO)C(=O)c2cc(NS(=O)(=O)c3cn(C)cn3)ccc2O1` stands 1.36% (inactive). Under `C[C@@H]1CN([C@H](C)CO)C(=O)Cc2cc(NC(=O)Nc3cccc4ccccc34)ccc2O[C@@H]1CN(C)Cc1ccc(C(F)(F)F)cc1` stands 60% (active); under `C[C@@H]1CN([C@@H](C)CO)C(=O)CCCn2cc(nn2)CO[C@@H]1CN(C)Cc1ccccc1C(=O)O`, 1.73% (inactive); under `O=C(Nc1cccc(F)c1)N1CC(=O)N2[C@H](C1)[C@H](c1ccc(-c3ccccc3F)cc1)[C@@H]2CO`, -0.993% (inactive). As to `Cc1ccc(S(=O)(=O)Nc2ccc3c(c2)C(=O)N([C@H](C)CO)C[C@H](C)[C@@H](CN(C)S(=O)(=O)c2cccs2)O3)cc1`, the inhibition is 3.96% (inactive). `CN1C(=O)c2cc(NC(=O)c3cnccn3)ccc2OC[C@H]2O[C@@H](CC(=O)NCC3CCCCC3)CC[C@@H]21`: the inhibition is -4.79% (inactive). Under `O=C(Cc1ccccn1)NCC[C@H]1CC[C@H](NC(=O)Nc2ccc(F)cc2)[C@@H](CO)O1` stands -0.166% (inactive); under `CO[C@@H]1CN(C)C(=O)c2cc(NC(=O)C3CCOCC3)ccc2OC[C@H](C)N(Cc2cccnc2)C[C@H]1C`, 7.73% (inactive); under `O=C(NCC1CC1)[C@@H]1[C@@H](CO)[C@@H]2Cn3c(ccc(-c4ccncc4)c3=O)[C@@H]2N1Cc1cocn1`, 6.61% (inactive). Next, `CCCNC(=O)N(C)C[C@H]1Oc2cc(C#C[C@@H](C)O)ccc2S(=O)(=O)N([C@H](C)CO)C[C@H]1C`: -12.1% (inactive); `C[C@@H]1CN([C@H](C)CO)C(=O)c2cc(-c3ccc(F)cc3)cnc2O[C@@H]1CN(C)C(=O)C1CCC1`: 1.7% (inactive). As for `COc1ccc2c3c(n(C)c2c1)[C@@H](CO)NCC31CCN(CC2CCCC2)CC1`, the inhibition was 1.66% (inactive).

Regarding `COCC(=O)Nc1ccc2c(c1)[C@@H]1C[C@H](CC(=O)NCc3ccc(-c4ccccc4)cc3)O[C@H](CO)[C@@H]1O2`, the inhibition is -0.847% (inactive). Under `COc1ccc(CN(C)C[C@@H]2Oc3c(NC(=O)C4CC4)cccc3C(=O)N([C@@H](C)CO)C[C@H]2C)cc1` stands 1.33% (inactive); under `COc1ccc(NC(=O)N(C)C[C@@H]2OCc3ccccc3-c3c(n(C)c4ccccc34)C(=O)N([C@H](C)CO)C[C@H]2C)cc1`, 1.51% (inactive); under `CC(=O)N1[C@H](CO)[C@H](c2ccccc2)[C@H]1CN(C(=O)c1ccccc1F)C(C)C`, -2.13% (inactive). Next, `CO[C@H]1CN(C)C(=O)c2cc(NS(=O)(=O)c3ccccc3)ccc2OC[C@@H](C)N(Cc2nccs2)C[C@@H]1C`: 1% (inactive); `C[C@@H]1CN([C@H](C)CO)C(=O)Cc2cc(NC(=O)Nc3ccccc3)ccc2O[C@@H]1CN(C)Cc1ccc(C(F)(F)F)cc1`: 1.88% (inactive); `CCC(=O)N(C)C[C@@H]1Oc2cc(C#CC(C)(C)O)ccc2S(=O)(=O)N([C@@H](C)CO)C[C@@H]1C`: -4% (inactive). Under `C[C@H]1CN([C@@H](C)CO)C(=O)Cc2cc(NS(=O)(=O)c3cccs3)ccc2O[C@@H]1CN(C)Cc1ccc(Oc2ccccc2)cc1` stands 0.293% (inactive). In the case of `COCC#Cc1ccc([C@H]2[C@H](CO)N3C(=O)CN(C(=O)Nc4ccccc4F)C[C@@H]23)cc1`, the inhibition is 3.85% (inactive). Under `CO[C@@H]1CN(C)C(=O)c2cc(NS(=O)(=O)c3cccc(F)c3)ccc2OC[C@@H](C)NC[C@@H]1C` stands 3.66% (inactive). Under `CC(C)NC(=O)N(C)C[C@H]1Oc2c(NC(=O)Nc3ccc(F)cc3)cccc2C(=O)N([C@@H](C)CO)C[C@@H]1C` stands 0.87% (inactive). For the compound `Cc1nc(NC(=O)C(C)(C)C)sc1[N+](=O)[O-]`, the inhibition is 0.0535% (inactive). Next, `CC(C)NC(=O)Nc1ccc2c(c1)C(=O)N([C@H](C)CO)C[C@@H](C)[C@@H](CN(C)Cc1ccncc1)O2`: -5.48% (inactive); `COC(=O)[C@@H]1[C@@H](CO)[C@@H]2Cn3c(ccc(-c4ccc(OC)cc4)c3=O)[C@@H]2N1S(C)(=O)=O`: 4.09% (inactive). Next, `C[C@@H]1CN([C@@H](C)CO)S(=O)(=O)c2ccc(C#CC(C)(C)O)cc2O[C@H]1CN(C)C(=O)CN(C)C`: -0.244% (inactive); `C[C@H](CO)N1C[C@H](C)[C@H](CN(C)CC2CCCCC2)Oc2ccc(NC(=O)CCN3CCOCC3)cc2CC1=O`: 0.283% (inactive).
